Screening results (PubChem)
In the library only some 2% were active in any assay of this set; here they are far more common.
NPR2 activator = GC-B (human) receptor activation; HEK293-GC-B cells, CNP EC30, cGMP TR-FRET; 0% at EC30 CNP, 100% saturating CNP; activation, % at 10 µM; actives 0.11% (n = 370,000);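 active = activation at 10 µM reaching about 35% in either raw or pattern-adjusted values, limit read from the data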
ADAM10 inh = inhibits human ADAM10. O14672. recombinant ADAM10, EDANS/DABCYL FRET peptide cleavage, 3 h. inhibition, % at 7 µM. actives 0.62% (n = 370,000);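 active = inhibition above a per-campaign cutoff equal to the mean of compounds falling between control-based bounds plus 3 SD, cut at about 20% in these data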;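 also: 0% = DMSO wells while the 100% control is not disclosed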
FAS TE block = blocks the thioesterase domain of human fatty acid synthase | P49327 | recombinant FAS-TE, OMFH fluorogenic substrate, fluorescence endpoint | inhibition, % at 15 µM | actives 0.67% (n = 360,000) | AID 602261;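 active = compounds whose normalised, plate-corrected inhibition of enzyme fluorescence in the single-dose primary screen is 50% or more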;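 also: 0% = DMSO with enzyme and 100% = substrate without enzyme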
GC-A act = GC-A (human) enzyme activation. actives 0.14% (n = 370,000). HEK293 GC-A cells, cGMP TR-FRET, EC30 ANP; 0% at EC30 ANP, 100% saturating ANP. P16066. AID 1671463. activation, % at 10 µM; in the data active = activation above about 40%
ADAM17 inh = inhibits human ADAM17; inhibition, % at 6.95 µM; actives 0.83% (n = 370,000); AID 720648; P78536; recombinant ADAM17, EDANS/DABCYL FRET peptide cleavage;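 active = inhibition above the mean of compounds lying between control limits plus 3 SD, set per campaign, cut at about 8.5% in these data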;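 also: 0% = DMSO-only wells as the low control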
ADAM10 counter = ADAM10 inhibition, counter-screen for ADAM17 exosite hits | shares compounds with ADAM17 inh | recombinant ADAM10, EDANS/DABCYL FRET peptide cleavage, 3 h | inhibition, % at 6.95 µM | actives 47% (n = 2,900) | AID 743256;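 active = mean inhibition over the triplicate runs exceeds the activity threshold set in the earlier primary screen, cut at about 20% in these data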;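 also: 0% = DMSO wells and 100% = marimastat wells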
ADAM17 confirm = confirmation of inhibitors of human ADAM17; recombinant ADAM17, EDANS/DABCYL QFRET peptide cleavage; inhibition, % at 6.95 µM; actives 65% (n = 2,900); AID 743257; shares compounds with ADAM17 inh;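 active = mean inhibition across replicates above the hit cutoff set in the primary screen, cut at about 8.5% in these data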;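 also: 0% = DMSO wells and 100% = marimastat wells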
* marks the source's active call; other numbers are inactive results; / = not tested or not shown.

SMILES	NPR2 activator	ADAM10 inh	FAS TE block	GC-A act	ADAM17 inh	ADAM10 counter	ADAM17 confirm
Cc1ccc(S(=O)(=O)CNC(=S)c2ccc3ccccc3c2)cc1	-1	15	16	2	9.5*	65*	37*
CC(=O)N1CCCN(S(=O)(=O)c2ccc3c(c2)oc(=O)n3C)CC1	6	-2	/	0	1	/	/
CCN(CC)CCCNC(=O)C1(N[C@@H](Cc2c[nH]c3ccccc23)C(=O)NCC(OC)OC)CCCCC1	1	-3	/	0	-5	/	/
CC1=C(C(=O)OCCNC(=O)c2ccccc2O)C(c2ccccc2[N+](=O)[O-])C(C(=O)OCC2CCCO2)=C(C)N1 (centres undefined)	-4	15	29	-6	13*	16	7
COc1ccc(NCC(=O)Nc2ccc(Br)cc2F)c(OC)c1	4	5	5	-4	10*	27*	9.3*
O=S(=O)(NCCc1ccc(F)cc1)c1cc(C(F)(F)F)ccc1Br	5	19	26	4	9.9*	22*	11*
CCc1noc(C)c1C(=O)OC(C)C(=O)Nc1ccc(Cl)cn1 (centres undefined)	2	4	6	0	0	/	/
O=C(NC(=S)Nc1ccccc1N1CCCCC1)c1ccc(-c2cccc([N+](=O)[O-])c2)o1	4	7	24	0	1	/	/
CN(Cc1ccccc1)C(=O)c1cccc(NC(=O)Cc2ccc(NC(=O)C3CCCN(C(=O)c4ccccc4)C3)cc2)c1 (centres undefined)	0	10	-1	3	11*	-7	-2
O=C1c2ccccc2C(=O)N1CCCCN(C(=O)c1ccc([N+](=O)[O-])cc1)c1ccc(Cl)cc1	-6	19	-45	-11	4	/	/
Cc1ccc(OC(=O)c2cccc(S(=O)(=O)N(C)C)c2)c(-n2nc3ccccc3n2)c1	/	14	25	/	5	/	/
Cc1cccc(C)c1NC(=O)C1(C)CSCC(=O)N1CCc1ccc(O)cc1 (centres undefined)	0	6	/	3	11*	-7	1
COC(=O)c1cc(NS(=O)(=O)c2ccc(N3CCCCC3)c([N+](=O)[O-])c2)cc(C(=O)OC)c1	-11	18	32	3	6	/	/
O=C(O)CN1C(=O)/C(=C\c2cn(-c3ccccc3)nc2-c2ccccc2)SC1=S	/	/	7	/	/	/	/
CC(C)(C)OC(=O)NCCOC(=O)c1[nH]cnc1C(=O)NCc1ccccc1	-12	11	-2	-3	11*	6	2
c1nc(NCc2ccc3c(c2)OCO3)c2cc(-c3ccoc3)ccc2n1	46*	-3	14	42*	9.9*	-12	3
O=C(NCc1n[nH]c(=S)n1-c1ccc(Cl)c(Cl)c1)c1ccc(S(=O)(=O)N2CCCCC2)cc1	0	9	2	4	6	/	/
O=C(Cn1cnc2c(NCc3ccccc3)ncnc21)N1CCN(c2ccccn2)CC1	1	-23	-10	0	-8	/	/
CCOC(=O)c1c(C)[nH]c(C)c1C(=O)COC(=O)/C=C/c1ccc(OC(F)F)cc1	-1	17	20	3	9.3*	21*	10*
Nc1n[nH]c(N)c1N=Nc1ccc(Cl)cc1	-7	17	-7	1	11*	2	2
OCCCn1c(C2CCCN2c2nc(-c3ccc(F)cc3)cs2)nc2cc(Cl)c(Cl)cc21 (centres undefined)	-8	12	32	-6	9.5*	19	11*
CCOc1cc(C(=O)OCC(=O)Nc2ccc(SC(F)F)cc2)cc(OCC)c1OCC	2	19	29	0	10*	38*	18*
Cc1nc(NS(=O)(=O)c2ccccc2)sc1NC(=O)OC(C)C	0	4	-4	-2	3	/	/
O=C(O)c1ccccc1C(=O)Nc1cc(C(F)(F)F)ccc1N1CCCC1	2	2	20	-1	10*	8	4
CC1(Cc2ccc(OC(F)(F)F)cc2)C(=O)Nc2c(Cl)ccc(Cl)c21 (centres undefined)	-9	16	22	-11	9.7*	31*	15*
